{"source": "PubChem BioAssay (NCI)", "note": "About 83,000 compounds went through this panel and 20% of them were active in at least one assay; those are over-represented in the sample as a whole.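 Cells were grown in 96-well plates and exposed to the test compound at a single concentration for 48 hours; results are reported as percent growth, with values below 10 considered active.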 Values without a mark were called inactive. Calls of active or inactive are those of the source."}
{"system": "M14 melanoma", "assay": "NCI-60 one-dose screen, 48 h (100 = growth as untreated, 0 = no growth, -100 = all killed)", "conditions": "10 µM unless noted"}
{"smiles": "N#Cc1c(Nc2ccccc2)nn2c(-c3ccc([N+](=O)[O-])cc3)ccnc12", "growth": "106%"}
{"smiles": "O=C(CCn1c[n+](CC(=O)c2ccc(-c3ccccc3)cc2)c2ccccc21)Nc1cccc2cccnc12", "growth": "49.1%"}
{"smiles": "COc1ccc(OC)c(-c2nc(SCC(=O)c3ccc(Br)cc3)nc(Nc3ccc(S(N)(=O)=O)cc3)c2C#N)c1", "growth": "42.5%"}
{"smiles": "FC(F)(F)c1cc(Nc2cccc(Oc3ccc(NC4=NCCN4)nc3)c2)ccc1Cl", "growth": "-50.7% (active)"}
{"smiles": "CCO/C=N/C1=C(C#N)C(c2ccc(OC)cc2)c2sc3c(CC)cccc3c2O1", "note": "(stereo unspecified)", "growth": "16.1%"}
{"smiles": "CN(C)CCN(C)c1ccc2ncc(C#Cc3cncc(C(=O)Nc4ccc(CN5CCN(C)CC5)c(C(F)(F)F)c4)c3)n2n1", "growth": "-80.8% (active)"}
{"smiles": "COc1ccc(CCOc2cc3c(cc2OC)CCN(C(=O)NCc2cocn2)C3c2ccc(C)cc2C)cc1", "note": "(stereo unspecified)", "growth": "11.7%"}
{"smiles": "CC(C)(C)c1ccc(C(=O)Nc2nc3ccc(O)cc3s2)cc1", "growth": "14.3%"}
{"smiles": "CC1(C)CC[C@]2(C(=O)N3CCOCC3)CC[C@]3(C)C(=CC[C@@H]4[C@@]5(C)C/C(=C/c6ccccn6)C(=O)C(C)(C)[C@@H]5CC[C@]43C)[C@@H]2C1", "growth": "77.9%"}
{"smiles": "CCO/C=N/C1=C(C#N)C(c2ccc(F)cc2)c2sc3c(C)cccc3c2O1", "note": "(stereo unspecified)", "growth": "3.68% (active)"}
{"smiles": "COc1cc(-c2nc(SC(C)C)n(C(C)C)c(=O)c2C#N)ccc1OCc1ccccc1", "growth": "105%"}
